PubChem BioAssay AID485346 (Sanford-Burnham Center for Chemical Genomics, 2010)
About 10,000 (3%) of roughly 330,000 compounds were called active.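 How the source made its calls: active means inhibition of at least 50% at 8 µM in the primary screen; inactive means the rest.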 For the sample, actives were picked, then their nearest neighbours and some compounds at random.

target: Protein Mdm4 (Homo sapiens) + E3 ubiquitin-protein ligase Mdm2 (Homo sapiens) (UniProt O15151+Q00987); test: disruptors of Mdm2/MdmX RING complex – cell-based, luminescence, split luciferase, SaOS-2, uHTS, primary screen (AID 485346); conditions: SaOS-2 split-luciferase Mdm2/MdmX complementation, at 8 µM, hits give high values
Sequence (O15151 whole entry, looked up): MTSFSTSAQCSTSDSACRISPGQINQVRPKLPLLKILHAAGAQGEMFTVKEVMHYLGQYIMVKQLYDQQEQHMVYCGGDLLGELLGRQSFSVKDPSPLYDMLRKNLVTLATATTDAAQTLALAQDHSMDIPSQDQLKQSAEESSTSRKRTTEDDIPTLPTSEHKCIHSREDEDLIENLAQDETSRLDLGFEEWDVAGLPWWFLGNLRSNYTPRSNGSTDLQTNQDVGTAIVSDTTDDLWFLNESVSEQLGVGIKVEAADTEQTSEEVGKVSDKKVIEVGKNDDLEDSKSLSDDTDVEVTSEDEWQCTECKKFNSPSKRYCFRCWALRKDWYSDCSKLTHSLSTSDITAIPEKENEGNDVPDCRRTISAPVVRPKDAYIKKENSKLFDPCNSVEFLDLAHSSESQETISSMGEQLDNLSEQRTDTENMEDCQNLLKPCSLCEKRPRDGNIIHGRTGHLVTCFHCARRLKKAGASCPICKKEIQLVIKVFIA
Sequence (Q00987 whole entry, looked up): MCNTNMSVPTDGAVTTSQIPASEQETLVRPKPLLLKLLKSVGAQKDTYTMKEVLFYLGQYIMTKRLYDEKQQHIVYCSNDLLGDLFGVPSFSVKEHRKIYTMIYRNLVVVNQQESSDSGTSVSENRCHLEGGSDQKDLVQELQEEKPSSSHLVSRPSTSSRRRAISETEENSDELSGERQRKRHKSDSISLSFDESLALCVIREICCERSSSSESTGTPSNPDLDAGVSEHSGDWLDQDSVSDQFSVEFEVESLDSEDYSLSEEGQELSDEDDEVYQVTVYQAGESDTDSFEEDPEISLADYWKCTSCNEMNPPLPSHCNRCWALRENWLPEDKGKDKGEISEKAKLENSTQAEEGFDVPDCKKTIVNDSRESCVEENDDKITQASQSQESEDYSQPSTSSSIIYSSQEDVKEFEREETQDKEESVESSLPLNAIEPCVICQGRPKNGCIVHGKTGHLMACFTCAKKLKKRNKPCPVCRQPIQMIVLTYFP

Row | Compound | inhibition
1 | Fc1ccc(-c2ccc(CNCc3ccccn3)o2)cc1Cl | 1.76% (inactive)
2 | CC(C)Nc1ncnc2c1nnn2Cc1ccccc1 | -2.35% (inactive)
3 | Cc1cc(C)c(C#N)c(SCC(=O)Nc2ccccc2)n1 | -38.3% (inactive)
4 | COc1ccc(-c2cc(C(=O)N/N=C/c3cccnc3)c3ccccc3n2)c(OC)c1 | -12.7% (inactive)
5 | CCOc1ccccc1NS(=O)(=O)c1cc2c3c(c1)C(C)C(=O)N3CCC2 (stereo unspecified) | 14.9% (inactive)
6 | O=C(NCCC1=CCCCC1)c1ccc(-n2cncn2)cc1 | -91.1% (inactive)
7 | Cc1ccc(C(=O)/C=C/Nc2ccc(S(=O)(=O)Nc3onc(C)c3C)cc2)cc1 | 0.513% (inactive)
8 | CN(C)c1ccc(-n2cccc2/C=N/n2cnnc2)cc1 | 18.3% (inactive)
9 | CCc1cccc(NC(=O)CCC(=O)O)c1 | 3.13% (inactive)
10 | O=C1c2ccccc2[C@@H]2C[C@@H](O)[C@H](Nc3ccccc3Cl)CCN12 | 22.5% (inactive)
11 | COCCCNC(=O)/C=C/c1ccc(OCc2c(F)cccc2Cl)cc1 | -0.73% (inactive)
12 | O=C(Nc1ccc2sc3ccccc3c(=O)c2c1)c1ccccc1Cl | -48% (inactive)
13 | O=C1/C(=C/c2ccc(F)cc2)SC(=S)N1CCCC(=O)N1CCCCC1CCO (stereo unspecified) | 81.8% (active)
14 | CCOc1ccc(NS(=O)(=O)c2ccc(C(=O)NCC(c3ccccc3OC)N3CCCC3)cc2)cc1 (stereo unspecified) | 38.1% (inactive)
15 | CN=c1scc(-c2cc(OC)ccc2OC)n1/N=C/c1c(C)[nH]c2ccccc12 | 20.3% (inactive)
16 | N/C(=N\OC(=O)c1ccc2c(c1)OCO2)c1ccc(Br)cc1 | 84.4% (active)
17 | Clc1ccc(C2[C@H]3CN(CC4CCCCC4)[C@H](c4ccccc4)C34CC2(c2cccnc2)C4)cn1 (stereo partly specified) | -0.579% (inactive)
18 | CCOc1ccc(C(=O)CCC(=O)Nc2ccncc2)cc1 | 13.9% (inactive)
19 | COc1cc(/C=C/C(=O)OCC(=O)c2ccccc2)cc(OC)c1OC | 20.5% (inactive)
20 | Cc1ccc(-c2nc3ccccc3[nH]2)cc1NC(=O)c1sc2ccccc2c1Cl | 99.3% (active)
21 | Cc1nnc(NC(=O)C(c2ccccc2)c2ccccc2)s1 | 7.45% (inactive)

Row | Compound | inhibition
22 | O=c1c2ccccc2nc(N/N=C/c2ccccc2)n1O | -0.971% (inactive)
23 | CC(CNC(=O)c1ccc(N)cc1)NC(=O)c1ccc(N)cc1 (stereo unspecified) | -17.5% (inactive)
24 | CCc1ccc(C(=O)N2CCN(S(=O)(=O)c3sc(C(=O)O)c(C)c3C(=O)O)CC2)cc1 | -9.23% (inactive)
25 | C=CCn1c(CNS(=O)(=O)c2ccc(Br)cc2)nnc1SC | 20.2% (inactive)
26 | O=C1c2ccccc2C2=Nc3ccccc3SC(c3ccccc3F)C12 (stereo unspecified) | 65.3% (active)
27 | COc1ccc(OC)c(NC(=O)c2sc3nc(C)cc(C)c3c2N)c1 | 58.3% (active)
28 | CC[C@]1(C(=O)OC)[C@H]2C(=O)N(Cc3ccccc3)C(=O)[C@H]2[C@H]2CN=C(SCc3ccccc3)N21 | 70% (active)
29 | O=C(Nc1ccc(C(F)(F)F)cc1)c1cccc(-n2cnnn2)c1 | -13.9% (inactive)
30 | CCN1C(=O)N[C@@H](CCc2ccccc2)C(C(=O)OC)=C1C | 10.9% (inactive)
31 | COc1ccc(/C=C/c2c(-c3cccc(C)c3)oc3ccc(-c4ccc5c(c4)OCO5)cc23)cc1 | 6.97% (inactive)
32 | CCCCSc1nnc2c(n1)OC=Nc1ccccc1-2 | -25.2% (inactive)
33 | COc1ccc(Cl)cc1NC(=O)NC(C)C(C)(C)C (stereo unspecified) | -21.5% (inactive)
34 | O=C(NCCCn1ccnc1)C(=O)NCC1OCCN1S(=O)(=O)c1cc(F)ccc1F (stereo unspecified) | -11.2% (inactive)
35 | Cc1ccc(NC(=O)Cn2nnc(C(=O)NCc3ccco3)c2N)c(C)c1 | 11.7% (inactive)
36 | CC(C)=CCCC1(C)C=Cc2c(ccc3c2[nH]c2cc(O)c(C)cc23)O1 (stereo unspecified) | 97.9% (active)
37 | Cc1cc(=O)oc2cc(OCC3CC(c4ccccc4Cl)=NO3)ccc12 (stereo unspecified) | 63.9% (active)
38 | CC1CCN(C(=O)c2ccc(S(=O)(=O)Cc3cc(F)ccc3F)c([N+](=O)[O-])c2)CC1 | 68.4% (active)
39 | Cc1ccc(C)c(NC(=O)CN(C)C(=O)c2ccc3ncsc3c2)c1 | 10.9% (inactive)
40 | O=C(Nc1nnc(-c2ccc(F)cc2)s1)c1c(F)cccc1Cl | 7.4% (inactive)
41 | Cc1cccc([C@@H]2[C@@H]3C(=O)N(Cc4ccccc4)C(=O)[C@@H]3[C@]3(C)C(=O)N(c4ccc(Br)cc4)C(=O)N23)c1 | 53.1% (active)
42 | Cc1nc2ccccc2nc(C)c1=NOCc1ccc(Cl)cc1Cl | 22.9% (inactive)

Row | Compound | inhibition
43 | O=[N+]([O-])c1ccccc1/C=C/CN1CCCC(CO)C1 (stereo unspecified) | 3.12% (inactive)
44 | CC1CCC2CCCCC2N1C(=O)c1cc([N+](=O)[O-])cc([N+](=O)[O-])c1 (stereo unspecified) | 5.25% (inactive)
45 | COc1ccccc1C(=O)NCC(=O)NCCSc1ccc(Br)cc1 | 12.7% (inactive)
46 | O=C(CSc1nc2ccccc2[nH]1)Nc1nc(-c2ccccc2)c(-c2ccccc2)o1 | 13.9% (inactive)
47 | O=C(CN1C(=O)c2ccccc2S1(=O)=O)NC1CCCCC1 | 12.3% (inactive)
48 | Cc1c(C(=O)N/N=C/c2ccccc2)[nH]c2c([N+](=O)[O-])cccc12 | 60% (active)
49 | CCSc1nnc(NC(=O)c2ccc(C)cc2)s1 | -64.2% (inactive)
50 | CC(C)(C)OC(=O)NCCCCCC(=O)N/N=C/c1coc2ccccc2c1=O | 19.7% (inactive)
51 | Cc1cccnc1NC(=O)c1cccc(S(=O)(=O)N2CCN(c3ccc(F)cc3)CC2)c1 | 28.4% (inactive)
52 | CCc1ccc2c(c1)C1(NN=C(c3ccccc3)S1)C(=O)N2 (stereo unspecified) | 73% (active)
53 | O=C(COC(=O)C1(c2ccc(F)cc2)CCCC1)N1CCNC1=O | 1.73% (inactive)
54 | COC(=O)[C@@H]1C[C@@]2(O)[C@H](O)[C@H](O)[C@H](O)C[C@H]2N1Cc1ccc(C)s1 | 7.36% (inactive)
55 | CCN1C(=O)[C@H]2[C@@H](c3ccc(-c4ccc(F)cc4)cc3)N[C@@](Cc3ccccc3)(C(=O)OC)[C@H]2C1=O | 48% (inactive)
56 | COc1cc(/C=N/NC(=O)c2ccoc2C)ccc1OCCN1CCCCC1 | 7.93% (inactive)
57 | O=C(Nc1cc2ccccc2oc1=O)C1CCCCC1 | -82.7% (inactive)
58 | CC(=O)Nc1ccc(NC(=O)COC(=O)c2ccccc2C(=O)c2ccccc2)cc1 | 2.79% (inactive)
59 | COc1ccccc1N(C)S(=O)(=O)c1ccc(Cl)c(C(=O)N2CCC(C(N)=O)CC2)c1 | -6.16% (inactive)
60 | CCCn1c(O)c(CN2CCCC(C)C2)c(C)c(C#N)c1=O (stereo unspecified) | -48.3% (inactive)
61 | CC(C)(C)n1nc(Cc2cccc3ccccc23)c(C#N)c1N | -12% (inactive)
